Experimental data as given in PubChem BioAssay (NCI).
The panel holds about 83,000 compounds, 20% with a hit somewhere; the sample as a whole holds those more often.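 The endpoint reported here, percent growth, reads 100 for growth as untreated, 0 for no net growth and -100 for all cells dead.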 Unmarked numbers belong to inactive results. Active and inactive are the calls of the source. How the source made its calls: active means growth percent below 10; inactive means the rest.

test system: NCI-H460 lung; test: NCI-60 one-dose screen, 48 h (100 = growth as untreated, 0 = no growth, -100 = all killed); conditions: 10 µM unless noted

Going from `CC1=NN(c2cccc(Cl)c2)C(=O)/C1=C\c1cn(-c2nc(N3CCOCC3)nc(N3CCOCC3)n2)c2ccccc12` to `O=c1c(N=Nc2nccs2)c(-c2ccccc2)[nH]n1-c1nc(-c2ccccc2)cs1`, the growth falls from 112% to 22.5%.

Going from `O=C(Nc1ccccc1)Nc1ccc(Nc2ncnc3sc4c(c23)CCCC4)cc1` to `Cc1ccc(OCCn2ccc(=O)n(CCOc3ccc(Cl)cc3C(=O)c3cc(C)cc(C)c3)c2=O)cc1`, the growth falls from 104% to 37.2%.

In the case of `CCOP1(=O)CC(C)=C(Cl)C(P(=O)(O)O)C1` (stereo not given), the growth was 114%.

test system: HOP-92 NSCLC; test: as above; conditions: 10 µM

First: C/C(CCC(=O)O)=N/Nc1ccc([N+](=O)[O-])cc1
Second: COc1ccc(-c2nc(SCC(C)C)nc(Nc3ccc([N+](=O)[O-])cc3)c2C#N)cc1
The growth of the first is lower: 74.9% for the first, 93.3% for the second.

First: Nc1nc2c(c3ncncc13)C(c1cccc(C(F)(F)F)c1)Cc1ncncc1-2 (stereo not given)
Second: Nc1nc2c(c3cnccc13)C(c1cccc(Cl)c1)Cc1cnccc1-2 (stereo not given)
The growth of the first is higher: 46% for the first, 33.1% for the second.

First: CCCCCSc1ccc2nc(NC(=O)OCCC)sc2c1
Second: CCCCCSc1ccc2nc(NC(=O)OCC)sc2c1
The growth of the first is higher: 36.3% for the first, 31.7% for the second.

Going from `Cc1c(Cc2ccccc2)c(=O)oc2c(C)c(OCc3n[nH]c(=S)o3)ccc12` to `CCOC(=O)c1c(C)oc2ncnc(Nc3ccc(C(=O)NCCc4ccccc4)cc3)c12`, the growth rises from 57.8% to 61.6%.

First: C=C(C)[C@@H]1CC[C@]2(COC(=O)c3ccccc3C(=O)O)CC[C@]3(C)[C@H](CC[C@@H]4[C@@]5(C)CCCNC(C)(C)[C@@H]5CC[C@]43C)[C@@H]12
Second: CC1(C)NCCC[C@]2(C)[C@H]3CC=C4[C@@H]5C[C@](C)(COC(=O)c6ccccc6C(=O)O)CC[C@]5(C)CC[C@@]4(C)[C@]3(C)CC[C@@H]12
The growth of the first is higher: 86.1% for the first, 54.9% for the second.

First: O=C(CCCC(=O)Nc1ccc(Cn2nnc3cc(Cl)c(Cl)cc32)cc1)Nc1ccc(CN2N=NC3C=C(Cl)C(Cl)=CC32)cc1 (stereo not given)
Second: O=C(Nc1ccccc1)Nc1ccc(Nc2ncnc3sc4c(c23)CCCC4)cc1
The growth of the first is lower: 64.7% for the first, 101% for the second.

Compared with `CCS(=O)(=O)OCCO[C@H]1Cc2cc3ccc(=O)oc3cc2OC1(C)C`, `CCOC(=O)c1cc(C(=O)c2ccc(Br)cc2)n2cc(C)cc(C)c12` is lower in growth: 103% for the first, 77.9% for the second.

First: COC(=O)Nc1nc2ccc(C(=O)c3ccccc3N(C)C3COC3)cc2[nH]1
Second: COc1cc2ncnc(Nc3ccc4c(cnn4C(=O)Nc4ccccc4)c3)c2cc1OC
The growth of the first is lower: 41.1% for the first, 82.8% for the second.

Compared with `COC(=O)/C=C/c1cc(O)c2oc(-c3ccc(O)c(O)c3)c(C(=O)OC)c2c1`, `COc1cc(OC)c(NC(=O)n2ncc3cc(Nc4ncnc5ccccc45)ccc32)cc1Cl` is higher in growth: 56.1% for the first, 87.3% for the second.

First: CC(C)OC(=O)[C@H](C)N[P@@](=O)(OC[C@@]1(C)O[C@@H](n2cc(F)c(N)nc2=O)C[C@@H]1O[P@](=O)(N[C@@H](C)C(=O)OC(C)C)Oc1ccccc1)Oc1ccccc1
Second: COC(c1ccccc1)C(Br)C(=O)c1ccccc1 (stereo not given)
The growth of the first is higher: 85.1% for the first, 71.1% for the second.

Compared with `Cc1nnc(/N=C2\NC(=O)/C(=C/C=C/c3ccccc3)S2)s1`, `O=C1c2ccccc2CCc2ccccc21` is higher in growth: 56.9% for the first, 78.7% for the second.

First: Nc1ncn([C@@H]2O[C@H](CO)[C@@H](O)C2(F)F)c(=O)n1
Second: CCOP1(=O)CC(C)=C(Cl)C(P(=O)(O)O)C1 (stereo not given)
The growth of the first is lower: 34.3% for the first, 89.1% for the second.

First: Nc1nc2c(c3cnccc13)C(c1cccc(Br)c1)Cc1cnccc1-2 (stereo not given)
Second: COc1cc2ncnc(-n3ncc4cc(NC(=O)Nc5ccc(Cl)c(C)c5)ccc43)c2cc1OC
The growth of the first is lower: 15.6% for the first, 93.7% for the second.

First: CC1=NN(c2cccc(Cl)c2)C(=O)/C1=C\c1cn(-c2nc(N3CCOCC3)nc(N3CCOCC3)n2)c2ccccc12
Second: Cc1ccc(OCCn2ccc(=O)n(CCOc3ccc(Cl)cc3C(=O)c3cc(C)cc(C)c3)c2=O)cc1
The growth of the first is higher: 90.6% for the first, 45.9% for the second.

In the case of `Cn1c2c(cc(S(=O)(=O)c3ccccc3)c1=O)CCc1c-2cnn1-c1ccc(Cl)cc1`, the growth was -34.2% (active).
For `COc1cc(/C=C/C(=O)c2ccc(F)cc2)ccc1OCCCCOc1cc2c(cc1OC)C(=O)N1CCCC1C=N2` (stereo not given), the growth was -43.9% (active).
`O=C1Nc2ccccc2/C1=C/c1cn(CC(O)Cn2cc(/C=C3\C(=O)Nc4ccccc43)c3ccccc32)c2ccccc12` (stereo not given) was tested, and the growth was -73.9% (active).
For `COc1cc2ncnc(-n3ncc4cc(NC(=O)Nc5ccccc5)ccc43)c2cc1OC`, the growth was -20.3% (active).
For `COc1cc(-c2cc3cnccc3c3nc(N)c4ccncc4c23)cc(OC)c1OC`, the growth was -0.882% (active).
For `COc1cc(OC)cc(-c2ccc(-c3ccc(C(=N)N)cc3)s2)c1`, the growth was -80.6% (active).
In the case of `O=C1/C(=C\c2cn(-c3nc(N4CCOCC4)nc(N4CCOCC4)n3)c3ccccc23)c2ccccc2N1c1c(Cl)cccc1Cl`, the growth was 3.38% (active).
With `CC1=C[C@@H]2c3c(c(O)c(O)c4oc5cc(O)cc(O)c5c(=O)c34)[C@@H](c3cc(O)c(O)c4oc5cc(O)cc(O)c5c(=O)c34)[C@@H]2C(C)(C)C1` the growth was -15% (active).
`N=C(N)c1ccc(-c2ccc(-c3cc(Cl)cc(Cl)c3)s2)cc1` was tested, and the growth was -77.1% (active).
In the case of `COc1cc2ncnc(-n3ncc4cc(NC(=O)Nc5ccc(Cl)c(Cl)c5)ccc43)c2cc1OC`, the growth was -57.2% (active).
`COC1=CC(c2ccc[nH]2)=N/C1=C\c1[nH]c(C)c(C(=O)CCCCC(=O)NC(C)(C)C)c1C` was tested, and the growth was 3% (active).
`O=c1c(N=Nc2nccs2)c(-c2ccccc2)[nH]n1-c1nc(-c2ccccc2)cs1` was tested, and the growth was -8.96% (active).
